Results filed as inconclusive are left out. Activity calls are given as the source filed them. The call rests on the fitted dose curve; in most records, active means well fitted curve in the direction sought with a large enough effect; inconclusive means small, poorly fitted or top-dose-only effect, or another doubt; inactive means no such curve, though single readings can be large; an effect the other way counts as inactive or inconclusive.
Legend:
[1] = Cell Viability - LYMP2-012 (AID 982);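 further: cellular ATP by luciferase luminescence where a drop means cytotoxicity; cells exposed to compound for one day before reading; nearly all actives have a fitted effect of over 55% in size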
[2] = Cell Viability - LYMP2-014 (AID 983);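 further: cells exposed to compound for 24 h at 37 °C; nearly all actives have a fitted effect of over 50% in size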
Outline: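 Luminescent ATP signal (CellTiter-Glo, 30 min at room temperature) serves as the viability read-out after 24 hr compound exposure at 37 C. Cells were seeded at 2500 per well and settled 5 hr beforehand.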

[3] = Cell Viability - LYMP2-016 (AID 984);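 further: cells exposed to compound for 24 hours at 37 °C; nearly all actives have a fitted effect of over 55% in size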
Outline: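 qHTS, 1536-well: 2500 LYMP2-016 cells/well, 5 hr 37 C, compound added, 24 hr 37 C, CellTiter-Glo 30 min RT, luminescence. Tetraoctylammonium bromide positive control. AC50 via Hill fit.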

[4] = Cell Viability - LYMP2-018 (AID 985); further: nearly all actives have a fitted effect of over 50% in size
Outline: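 Luminescent ATP signal (CellTiter-Glo, read after 30 min at room temperature) reports viable cells after 24 hr compound treatment at 37 C. Concentration-response data were fitted to the standard Hill equation for AC50.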

[5] = Cell Viability - LYMP2-024 (AID 988); further: nearly all actives have a fitted effect of over 60% in size
Outline: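 Steps: seed 2500 cells/well, 5 hr 37 C; add compound, 24 hr 37 C; add CellTiter-Glo, 30 min room temperature; read luminescence. AC50 derived by Hill modelling of concentration-dependent ATP loss.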

[6] = Cell Viability - LYMP2-026 (AID 989);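 further: cells exposed to compound for 24 h at 37 °C; nearly all actives have a fitted effect of over 50% in size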
Outline: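 Luminescent ATP signal (CellTiter-Glo, 30 min room temperature) measures viable lymphoblastoid cells after 24 hr compound treatment at 37 C. Decreased ATP reflects acute toxicity; AC50 values come from Hill-equation modeling.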

[7] = Cell Viability - LYMP1-002 - Assay at 24 hr (AID 993)
Outline: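 Cells plated 2500/well, 5 hr 37 C; compounds added, 24 hr 37 C; CellTiter-Glo added, 30 min RT; luminescence read. Tetraoctylammonium bromide positive control. Hill-equation AC50.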

[8] = Cell Viability - LYMP1-002 - Assay at 40 hr (AID 994); further: nearly all actives have a fitted effect of over 60% in size
Outline: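 Luminescent ATP signal served as the viability readout, with decreases taken as toxicity. Cells were treated with compounds across a concentration range for 40 hours at 37 C, and AC50 values came from standard Hill modeling.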

[9] = target: ATP-dependent 6-phosphofructokinase (Trypanosoma brucei brucei) (UniProt O15648); assay: qHTS Assay to Find Inhibitors of T. brucei phosphofructokinase: hit validation (AID 492961);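 further: luminescence reports ADP formed as PFK phosphorylates fructose-6-phosphate with ATP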
Sequence of ATP-dependent 6-phosphofructokinase (Trypanosoma brucei brucei) (O15648 whole entry, looked up): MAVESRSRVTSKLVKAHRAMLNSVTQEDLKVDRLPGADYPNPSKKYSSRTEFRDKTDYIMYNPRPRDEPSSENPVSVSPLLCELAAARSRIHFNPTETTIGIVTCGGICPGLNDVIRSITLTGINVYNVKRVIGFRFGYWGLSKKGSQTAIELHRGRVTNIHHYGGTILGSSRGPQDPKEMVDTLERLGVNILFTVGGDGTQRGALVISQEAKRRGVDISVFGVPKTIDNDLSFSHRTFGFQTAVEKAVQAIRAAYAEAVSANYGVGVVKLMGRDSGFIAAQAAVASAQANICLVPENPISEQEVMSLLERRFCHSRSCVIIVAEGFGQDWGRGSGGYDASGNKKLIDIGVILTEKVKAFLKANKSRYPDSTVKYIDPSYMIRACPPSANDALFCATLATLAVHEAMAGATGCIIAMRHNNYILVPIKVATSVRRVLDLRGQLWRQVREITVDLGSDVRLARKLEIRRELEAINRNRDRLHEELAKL
Outline: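 In this biochemical qHTS validation, titrated compounds were tested against 1.25 nM PFK with 0.1 mM ATP and 0.5 mM F6P. Percent activity came from controls lacking or containing enzyme.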

[10] = test system: AS120; assay: qHTS profiling for inhibitors of Plasmodium falciparum proliferation (AID 504749); further: nearly all actives have a fitted effect of over 60% in size; details: P. falciparum in erythrocytes, SYBR Green DNA, 72 h; series mostly up to 28.7 µM
Outline: (§1)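 Infected RBCs, 0.3% parasitemia/2.5% Hct final; cpd 72 h, 37 C, 5% CO2; lysis buffer with saponin/triton/SYBR Green I, o/n RT dark; FI 485/535; norm. to artemisinin (0.29 uM) and DMSO.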

[11] = test system: ATS189; assay: as above; details: P. falciparum in erythrocytes, SYBR Green DNA, 72 h; series mostly up to 28.7 µM
Outline: as §1

[12] = test system: CP191; assay: as above; details: P. falciparum in erythrocytes, SYBR Green DNA, 72 h; series mostly up to 28.7 µM
Outline: as §1

[13] = test system: CP192; assay: as above; details: P. falciparum in erythrocytes, SYBR Green DNA, 72 h; series mostly up to 28.7 µM
Outline: as §1

[14] = test system: CP201; assay: as above; details: P. falciparum in erythrocytes, SYBR Green DNA, 72 h; series mostly up to 28.7 µM
Outline: as §1

[15] = test system: CP203; assay: as above; details: P. falciparum in erythrocytes, SYBR Green DNA, 72 h; series mostly up to 28.7 µM
Outline: as §1

[16] = test system: CP247; assay: as above; details: P. falciparum in erythrocytes, SYBR Green DNA, 72 h; series mostly up to 28.7 µM
Outline: as §1

[17] = test system: CP291; assay: as above; details: P. falciparum in erythrocytes, SYBR Green DNA, 72 h; series mostly up to 28.7 µM
Outline: as §1

[18] = test system: DFO2036; assay: as above; details: P. falciparum in erythrocytes, SYBR Green DNA, 72 h; series mostly up to 28.7 µM
Outline: as §1

[19] = test system: P94_40; assay: as above; details: P. falciparum in erythrocytes, SYBR Green DNA, 72 h; series mostly up to 28.7 µM
Outline: as §1

[20] = test system: TAB113; assay: as above; details: P. falciparum in erythrocytes, SYBR Green DNA, 72 h; series mostly up to 28.7 µM
Outline: as §1

Measured: Potency

CC(C)(c1ccc(OCC2CO2)cc1)c1ccc(OCC2CO2)cc1 (stereo not given)
inactive: [1] | [2] | [3] | [4] | [5] | [6] | [7] | [8]

CCN1C[C@]2(COC)[C@H](O)C[C@H](OC)[C@]34C1C([C@H](OC)[C@H]23)[C@]1(OC(C)=O)C2[C@@H](OC(=O)c3ccccc3)C(O)(C[C@H]24)[C@@H](OC)[C@@H]1O
not listed: [1] | [2] | [3] | [4] | [5] | [6] | [7] | [8]
inactive: all other assays above
